Source: the supplement of paper PMC8975748
Structures can show the parent of a compound that is named as a salt. ± gives the standard deviation of the averaged measurements.

Columns and labels:
[1] = system: Saccharomyces cerevisiae BY4741 SeMeCo community; experiment: mean cell size (pixel area) (pixels); higher = larger cells; conditions: 10 µM; 24 h; SM minimal medium
Procedure, shortened: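 In this assay, mean cell pixel area per well was obtained from automated confocal images of paraformaldehyde-fixed yeast analysed in Harmony. The cells were a Saccharomyces cerevisiae BY4741 community with four plasmids, each complementing one auxotrophy and carrying a fluorescent marker, grown for 24 h in SM medium with drug at a final 10 µM in 384-well plates. Values are averaged across 3 replicates. Same SeMeCo high-content imaging drug screen: Selleck FDA-approved drugs at 10 µM, 24 h in SM medium, 384-well plates, 3 replicates.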

[2] = system: Saccharomyces cerevisiae BY4741 SeMeCo community; experiment: z-score of prototroph abundance vs DMSO median; higher = larger share of this subpopulation than in DMSO controls; conditions: 10 µM; 24 h; SM minimal medium; subpopulation (auxotrophy): Prototroph
Procedure, shortened: (§1)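 Scoring was based on each subpopulation's abundance, expressed as a z-score against the vehicle-well median. A Saccharomyces cerevisiae BY4741 community with four plasmids, each restoring one auxotrophy and encoding a distinct fluorescent protein, was pre-grown overnight to OD600 1.0, diluted to 0.3, and added at 70 µl to 384-well plates acoustically predosed with library drugs (10 µM final). It then grew 24 h in minimal SM medium before paraformaldehyde fixation and automated confocal microscopy, with single-auxotroph fluorescent strains setting thresholds and autofluorescence correction.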

[3] = system: Saccharomyces cerevisiae BY4741 SeMeCo community; experiment: z-score of subpopulation abundance vs DMSO median, subpopulation auxotrophic for M; higher = larger share of this subpopulation than in DMSO controls; conditions: 10 µM; 24 h; SM minimal medium; subpopulation (auxotrophy): M
Procedure, shortened: as §1

[4] = system: Saccharomyces cerevisiae BY4741 SeMeCo community; experiment: z-score of subpopulation abundance vs DMSO median, subpopulation auxotrophic for L; higher = larger share of this subpopulation than in DMSO controls; conditions: 10 µM; 24 h; SM minimal medium; subpopulation (auxotrophy): L
Procedure, shortened: as §1

[5] = system: Saccharomyces cerevisiae BY4741 SeMeCo community; experiment: z-score of subpopulation abundance vs DMSO median, subpopulation auxotrophic for U; higher = larger share of this subpopulation than in DMSO controls; conditions: 10 µM; 24 h; SM minimal medium; subpopulation (auxotrophy): U
Procedure, shortened: as §1

[6] = system: Saccharomyces cerevisiae BY4741 SeMeCo community; experiment: z-score of subpopulation abundance vs DMSO median, subpopulation auxotrophic for H; higher = larger share of this subpopulation than in DMSO controls; conditions: 10 µM; 24 h; SM minimal medium; subpopulation (auxotrophy): H
Procedure, shortened: as §1

[7] = system: Saccharomyces cerevisiae BY4741 SeMeCo community; experiment: z-score of subpopulation abundance vs DMSO median, subpopulation auxotrophic for LU; higher = larger share of this subpopulation than in DMSO controls; conditions: 10 µM; 24 h; SM minimal medium; subpopulation (auxotrophy): LU
Procedure, shortened: as §1

[8] = system: Saccharomyces cerevisiae BY4741 SeMeCo community; experiment: z-score of subpopulation abundance vs DMSO median, subpopulation auxotrophic for LM; higher = larger share of this subpopulation than in DMSO controls; conditions: 10 µM; 24 h; SM minimal medium; subpopulation (auxotrophy): LM
Procedure, shortened: as §1

[9] = system: Saccharomyces cerevisiae BY4741 SeMeCo community; experiment: z-score of subpopulation abundance vs DMSO median, subpopulation auxotrophic for HM; higher = larger share of this subpopulation than in DMSO controls; conditions: 10 µM; 24 h; SM minimal medium; subpopulation (auxotrophy): HM
Procedure, shortened: as §1

[10] = system: Saccharomyces cerevisiae BY4741 SeMeCo community; experiment: z-score of subpopulation abundance vs DMSO median, subpopulation auxotrophic for HU; higher = larger share of this subpopulation than in DMSO controls; conditions: 10 µM; 24 h; SM minimal medium; subpopulation (auxotrophy): HU
Procedure, shortened: as §1

[11] = system: Saccharomyces cerevisiae BY4741 SeMeCo community; experiment: z-score of subpopulation abundance vs DMSO median, subpopulation auxotrophic for UM; higher = larger share of this subpopulation than in DMSO controls; conditions: 10 µM; 24 h; SM minimal medium; subpopulation (auxotrophy): UM
Procedure, shortened: as §1

[12] = system: Saccharomyces cerevisiae BY4741 SeMeCo community; experiment: z-score of subpopulation abundance vs DMSO median, subpopulation auxotrophic for HL; higher = larger share of this subpopulation than in DMSO controls; conditions: 10 µM; 24 h; SM minimal medium; subpopulation (auxotrophy): HL
Procedure, shortened: as §1

[13] = system: Saccharomyces cerevisiae BY4741 SeMeCo community; experiment: z-score of subpopulation abundance vs DMSO median, subpopulation auxotrophic for HLU; higher = larger share of this subpopulation than in DMSO controls; conditions: 10 µM; 24 h; SM minimal medium; subpopulation (auxotrophy): HLU
Procedure, shortened: as §1

[14] = system: Saccharomyces cerevisiae BY4741 SeMeCo community; experiment: z-score of subpopulation abundance vs DMSO median, subpopulation auxotrophic for HLM; higher = larger share of this subpopulation than in DMSO controls; conditions: 10 µM; 24 h; SM minimal medium; subpopulation (auxotrophy): HLM
Procedure, shortened: as §1

[15] = system: Saccharomyces cerevisiae BY4741 SeMeCo community; experiment: z-score of subpopulation abundance vs DMSO median, subpopulation auxotrophic for HUM; higher = larger share of this subpopulation than in DMSO controls; conditions: 10 µM; 24 h; SM minimal medium; subpopulation (auxotrophy): HUM
Procedure, shortened: as §1

[16] = system: Saccharomyces cerevisiae BY4741 SeMeCo community; experiment: z-score of subpopulation abundance vs DMSO median, subpopulation auxotrophic for LUM; higher = larger share of this subpopulation than in DMSO controls; conditions: 10 µM; 24 h; SM minimal medium; subpopulation (auxotrophy): LUM
Procedure, shortened: as §1

[17] = system: Saccharomyces cerevisiae BY4741 SeMeCo community; experiment: z-score of subpopulation abundance vs DMSO median, subpopulation auxotrophic for HLUM; higher = larger share of this subpopulation than in DMSO controls; conditions: 10 µM; 24 h; SM minimal medium; subpopulation (auxotrophy): HLUM
Procedure, shortened: as §1

SMILES | mean cell size [1] | z-score of prototroph abundance [2] | z-score of subpopulation abundance [3] | z-score of subpopulation abundance [4] | z-score of subpopulation abundance [5] | z-score of subpopulation abundance [6] | z-score of subpopulation abundance [7] | z-score of subpopulation abundance [8] | z-score of subpopulation abundance [9] | z-score of subpopulation abundance [10] | z-score of subpopulation abundance [11] | z-score of subpopulation abundance [12] | z-score of subpopulation abundance [13] | z-score of subpopulation abundance [14] | z-score of subpopulation abundance [15] | z-score of subpopulation abundance [16] | z-score of subpopulation abundance [17]
O=C(O)c1cc(=O)c2c(OCC(O)COc3cccc4oc(C(=O)O)cc(=O)c34)cccc2o1 [Disodium Cromoglycate] | 12.1 ± 0.22 | 0.23 | -0.6 | -1.19 | 0.66 | -0.75 | -0.38 | -0.12 | -0.13 | 0.68 | -0.22 | -1.3 | -0.29 | -0.04 | -0.62 | -0.55 | -0.81
CCC[C@@H]1C[C@@H](C(=O)N[C@@H]([C@H]2O[C@H](SC)[C@H](O)[C@@H](O)[C@H]2O)[C@@H](C)O)N(C)C1 [Lincomycin HCl] | 12.4 ± 0.14 | 0.69 | 0.32 | -0.98 | -0.24 |  | -0.63 | -0.14 | -0.17 | -0.73 | 0.19 | -0.34 | -0.34 | -0.77 | 0.3 | -0.87 | -0.36
Fc1ccc([C@@H]2CCNC[C@H]2COc2ccc3c(c2)OCO3)cc1 [Paroxetine mesylate] | 12.1 ± 0.27 | 0.14 | -0.51 | 0.03 | 0.96 |  | 0.46 | -0.87 | -0.77 | -0.22 | 0.67 | -0.67 | 0 | 0.34 | -0.17 | -0.39 | -0.05
Oc1c(Cl)cc(Cl)cc1Sc1cc(Cl)cc(Cl)c1O [Bithionol] | 12.4 ± 0.28 | -1.81 | -3.78 | -1.47 | 1.53 |  | 1.88 | -1.62 | -0.03 | 5.87 | -0.68 | 3.98 | 2.39 | 4.37 | 3.51 | 2.62 | 2.92
CC(C)n1c(/C=C/C(O)CC(O)CC(=O)O)c(-c2ccc(F)cc2)c2ccccc21 (stereo not drawn) [Fluvastatin Sodium] | 12.1 ± 0.16 | -11 | 6.6 | -1.3 | 0.84 | 6.45 | 1.08 | -0.26 | 17.4 | 7.53 | 8.31 | 7.24 | 4.2 | 21.3 | 12.8 | 4.75 | 14
CCN(CC)CCOc1ccc2c(c1)C(=O)c1cc(OCCN(CC)CC)ccc1-2 [Tilorone dihydrochloride] | 12.3 ± 0.13 | 0.72 | -1.12 | -0.72 | 0.24 | 0.18 | -0.27 | -0.86 | -1.02 | 0.05 | -0.31 | -0.65 | -0.23 | 0.21 | -0.66 | -0.39 | -0.11
COc1cc(C(C)=O)ccc1OCCCN1CCC(c2noc3cc(F)ccc23)CC1 [Iloperidone] | 12.4 ± 0.16 | -0.06 | 0.33 | 0.2 | -0.16 | 0.05 | -0.41 | 0.71 | 0.05 | -0.38 | -0.39 | 0.55 | -1.31 | 0.44 | -0.98 | 0.9 | -0.49
C[C@@H](O)[C@H]1C(=O)N2C(C(=O)O)=C(S[C@@H]3CN[C@H](CNS(N)(=O)=O)C3)[C@H](C)[C@H]12 [Doripenem Hydrate] | 12.38 ± 0.092 | 0.39 | -0.6 | 0.82 | 0.2 | -0.3 | 0.22 | -0.44 | -0.76 | -0.19 | -0.42 | -0.25 | -0.09 | -0.78 | -0.79 | -0.2 | -1.04
Cc1nc(=O)c2cc(CN(C)c3ccc(C(=O)N[C@@H](CCC(=O)O)C(=O)O)s3)ccc2[nH]1 [Raltitrexed] | 13.1 ± 0.36 | 1.91 | 0.3 | -0.42 | -1.11 | -0.94 | -1.62 | -0.75 | -0.66 | -2.1 | -2.8 | -0.37 | -0.94 | -0.97 | -1.9 | -2.16 | -1.38
N=C(N)NC(=N)N1CCOCC1 [Moroxydine HCl] | 12.4 ± 0.078 | 0.31 | -0.15 | -0.09 | 0.43 | -0.19 | 0.31 | 0.58 | -0.15 | -0.45 | 0.37 | -0.09 | 0.08 | -0.37 | -0.28 | 0.38 | -0.61
CCOc1ccc(NC(C)=O)cc1 [Phenacetin] | 12.6 ± 0.17 | -0.61 | 0.1 | -0.65 | 0.86 | 0.23 | 0.1 | -1.19 | 0.08 | 0.77 | 0.96 | -0.01 | 0.79 | 0.8 | 1.17 | -0.17 | 0.17
Oc1c(Cl)cc(Cl)c2cccnc12 [Chloroxine] | 13.6 ± 0.85 | -16.8 | 3.4 | -0.75 | -1.29 | 13.2 | 11.5 | 10.6 | 28.2 | 12.7 | 1.02 | 21.7 | 33.8 | 45.7 | 19.8 | 17.1 | 32.5
COc1cccc2c1C(=O)c1c(O)c3c(c(O)c1C2=O)C[C@@](O)(C(=O)CO)C[C@@H]3O[C@H]1C[C@H](N)[C@@H](O)[C@H](C)O1 [Epirubicin HCl] | 12.6 ± 0.2 | -0.14 | -4.59 | 1.16 | 1.23 | 1.56 | 2.53 | -0.38 | -3.22 | 3.44 | -0.97 | 2.24 | 2.87 | 0.2 | 0.3 | 2.67 | 4.48
